Screening results as filed in PubChem BioAssay.
This excerpt belongs to a sample that is enriched for hits.
DT40 TDP1 no CPT = qHTS for Inhibitors of human tyrosyl-DNA phosphodiesterase 1 (TDP1): qHTS in cells in absence of CPT. AID 686978, 2013. Potency, µM (doses to about 46.2 µM), actives largely listed as inhibitors. 420,000 tested, 15% active. DT40 Tdp1-/- hTDP1 cells, no CPT, ATP luminescence, 48 h; also: nearly all actives have a fitted effect of over 55% in size
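Luminescent ATP content (CellTiter-Glo) served as the growth readout. Knockout chicken DT40 cells expressing human TDP1 were exposed to compounds without camptothecin for a minimum 48 hr at 37 °C.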
12-LOX inh = blocks human arachidonate 12S-lipoxygenase; Potency, µM (top dose mostly 108 µM), most hits filed as inhibitors; 580,000 tested, 1.1% active; P18054; purified 12hLO, xylenol orange hydroperoxide absorbance
Target sequence (P18054 whole entry, looked up): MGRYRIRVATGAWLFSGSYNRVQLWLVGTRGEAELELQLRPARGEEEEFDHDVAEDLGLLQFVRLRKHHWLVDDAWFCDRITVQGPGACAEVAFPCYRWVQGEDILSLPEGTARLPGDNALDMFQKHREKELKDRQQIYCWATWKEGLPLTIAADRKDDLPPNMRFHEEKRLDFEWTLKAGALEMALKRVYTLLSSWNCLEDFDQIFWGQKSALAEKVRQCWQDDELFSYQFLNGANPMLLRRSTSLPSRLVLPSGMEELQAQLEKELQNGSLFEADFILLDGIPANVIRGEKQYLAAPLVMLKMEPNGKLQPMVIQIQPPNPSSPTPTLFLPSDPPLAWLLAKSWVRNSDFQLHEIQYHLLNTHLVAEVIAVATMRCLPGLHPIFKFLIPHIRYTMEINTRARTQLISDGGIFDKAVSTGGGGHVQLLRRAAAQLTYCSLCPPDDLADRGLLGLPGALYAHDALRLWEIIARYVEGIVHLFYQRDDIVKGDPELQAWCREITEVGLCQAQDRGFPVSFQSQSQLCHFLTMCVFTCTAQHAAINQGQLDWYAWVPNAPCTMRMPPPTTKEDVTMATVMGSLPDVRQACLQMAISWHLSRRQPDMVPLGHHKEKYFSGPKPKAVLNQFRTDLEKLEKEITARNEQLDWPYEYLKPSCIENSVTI
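Purified human 12hLO at 150 nM in 25 mM Hepes, 0.01% Triton X-100, pH 7.0, preincubated 15 min at room temperature with compound. Reaction started with 40 uM arachidonic acid, 30 min at room temperature. Hydroperoxide measured by Fe-xylenol orange, 573/405 nm absorbance ratio.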
HT1080 IDH1KD tx = HT-1080 IDH1 knockdown cell toxicity (counter line). HT-1080 IDH1 knockdown viability, ATP luminescence, 48 h. 360,000 tested, 2% active. Potency, µM (doses to about 46.1 µM), hits mostly cytotoxic
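IDH1KD HT-1080 cells, 750/well, RPMI + 5% FBS; compound pinned after 2 h settling; 48 h, 37 °C; CellTiter-Glo luminescence; % activity normalised to DMSO and no-cell wells; curves fitted, classed by r2 and efficacy.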
HT1080-NT tox = kills 2HG-producing HT-1080-NT fibrosarcoma cells; HT-1080-NT fibrosarcoma viability, CellTiter-Glo ATP luminescence, 48 h; Potency, µM (doses to about 46.1 µM), most hits filed as cytotoxic; AID 686970; 360,000 tested, 1.6% active;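 also: NT is the 2HG producing partner of a matched IDH1 knockdown line; nearly all actives have a fitted effect of over 55% in size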
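Viability by CellTiter-Glo luminescence after 48 h compound exposure at 37C of HT-1080-NT cells (750/well, RPMI, 5% FBS). % activity scaled between DMSO wells and medium-only wells, then curve-fitted and categorized by curve class.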
DT40 TDP1 CPT = growth inhibition of DT40 Tdp1-/-;hTDP1 cells with camptothecin (screen for TDP1 inhibitors); chicken DT40 Tdp1-/-;hTDP1 cells + 20 nM CPT, ATP luminescence, 48 h; Potency, µM (top dose mostly 46.2 µM), usual class: inhibitors; 420,000 tested, 12% active; also: nearly all actives have a fitted effect of over 55% in size
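Chicken DT40 Tdp1-/- cells stably complemented with human TDP1 were seeded at 400 cells/well in medium containing 20 nM camptothecin, exposed to pin-transferred compounds, and grown at 37 °C for at least 48 hr. Viability was read as ATP luminescence.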
IL-1B inflam inh = inhibitors of inflammasome signaling (IL-1 beta secretion); THP-1 LPS/ATP IL-1B secretion, AlphaLISA, 16 h; active compounds read low; activity change, % at 57.5 µM; 360,000 tested, 4.7% active; AID 743279; in the data active = activity change below about -50%; inconclusive = mostly about -30% to -49%
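Secreted IL-1B measured by AlphaLISA bead assay after 16 h compound exposure of THP-1 cells; compounds (final up to 57.5 uM) added 1 h before LPS (250 ng/mL) and ATP (1.25 mM) stimulation; lower signal means less secretion.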
A number is an active result; [ ] = remark or other dose. Unless noted, calls follow the shape of the dose curve; as a rule, active = well fitted curve in the direction sought with a large enough effect; inconclusive = small, poorly fitted or top-dose-only effect, or another doubt; inactive = no such curve, though single readings can be large; an effect the other way counts as inactive or inconclusive.

`Cc1cc(C(=O)O)ccc1-n1c(C)cc(/C=C(/C#N)C(=O)Nc2ccccc2)c1C` gave DT40 TDP1 no CPT inactive, 12-LOX inh inactive, HT1080 IDH1KD tx inactive, HT1080-NT tox inactive, DT40 TDP1 CPT inactive and IL-1B inflam inh -65.9.
O=C(c1ccc2c(c1)N(Cc1cccc(Cl)c1)C(=O)c1ccccc1S2(=O)=O)N1CCN(c2cccc(C(F)(F)F)c2)CC1 was read as DT40 TDP1 no CPT inconclusive, 12-LOX inh inactive and DT40 TDP1 CPT inactive.
`COCCNC(=O)[C@@H]1C[C@@H](O)CN1C1CCN(C(=O)c2ccc3ccccc3n2)CC1` gave 12-LOX inh inactive.
Cc1ccc(N2C(=O)C(CN3CCOCC3)C2c2ccccc2)cc1 (stereo not given) was read as DT40 TDP1 no CPT 15µM, 12-LOX inh inactive, HT1080 IDH1KD tx inactive, HT1080-NT tox inactive, DT40 TDP1 CPT inconclusive and IL-1B inflam inh inactive.
For CC(C)(C)C(=O)Nc1ccc(S(=O)(=O)NC2=NCCCCC2)cc1 the results were DT40 TDP1 no CPT inactive, 12-LOX inh inconclusive, HT1080 IDH1KD tx inactive, HT1080-NT tox inactive[9.24 µM], DT40 TDP1 CPT inconclusive and IL-1B inflam inh inactive.
COc1cccc(C(C(=O)NCc2ccco2)N(C(=O)Cn2nnc3ccccc32)C2CC2)c1OC (stereo not given) was read as DT40 TDP1 no CPT 13µM, 12-LOX inh inactive, HT1080 IDH1KD tx inactive, HT1080-NT tox inactive, DT40 TDP1 CPT 18µM and IL-1B inflam inh inactive.
Screening O=C(NCc1cccc(F)c1)C1CCN(C(=O)c2ncn3c2COC(c2ccccc2)C3)CC1 (stereo not given) returned 12-LOX inh inactive.
COCCN(Cc1ccccc1)C(=O)c1cc(S(=O)(=O)N2CCCCCC2)ccc1OC was read as DT40 TDP1 no CPT inconclusive, 12-LOX inh inactive, HT1080 IDH1KD tx inactive, HT1080-NT tox inactive, DT40 TDP1 CPT inconclusive and IL-1B inflam inh inactive.
Screening O=C(N/N=C/c1cccc(Oc2ccc([N+](=O)[O-])cc2[N+](=O)[O-])c1)c1cncc(Br)c1 returned DT40 TDP1 no CPT 18.4µM, 12-LOX inh inactive, HT1080 IDH1KD tx 11.2µM, HT1080-NT tox inconclusive, DT40 TDP1 CPT inconclusive and IL-1B inflam inh inactive.
Screening CN(C)c1ccc(N=Cc2nc(-c3ccccc3)oc2OC(=O)c2cccc(Cl)c2)cc1 returned DT40 TDP1 no CPT inconclusive, 12-LOX inh inactive, HT1080 IDH1KD tx inactive, HT1080-NT tox inactive, DT40 TDP1 CPT inconclusive and IL-1B inflam inh inactive.
`Cc1ccc(C)c2sc(NC(=O)c3ccc(S(=O)(=O)N4CCC(C)CC4)cc3)nc12` gave DT40 TDP1 no CPT 16µM, 12-LOX inh inactive and DT40 TDP1 CPT inconclusive.
COCCn1c(CN2CCN(c3ccccc3)CC2)nc2c1c(=O)n(C)c(=O)n2C was read as DT40 TDP1 no CPT 10µM, 12-LOX inh inactive, HT1080 IDH1KD tx inactive, HT1080-NT tox inactive, DT40 TDP1 CPT 10µM and IL-1B inflam inh inactive.
`CN1CCN(C(=O)c2ccc(N(Cc3ccc(Cl)cc3)S(C)(=O)=O)cc2)CC1` gave DT40 TDP1 no CPT inactive, 12-LOX inh inactive, HT1080 IDH1KD tx inactive[9.24 µM], HT1080-NT tox inactive, DT40 TDP1 CPT inactive and IL-1B inflam inh inactive.
Screening CCCCN(C(=O)c1ccc([N+](=O)[O-])s1)c1c(N)n(CC(C)C)c(=O)[nH]c1=O returned DT40 TDP1 no CPT inactive, 12-LOX inh inconclusive, HT1080 IDH1KD tx inactive, HT1080-NT tox inactive, DT40 TDP1 CPT inactive and IL-1B inflam inh inactive.
CN(C)C(CNC(=O)c1cc2ccccc2oc1=O)c1cccs1 (stereo not given) was read as 12-LOX inh inactive.
Screening COCCNC(=S)NNc1ccccc1[N+](=O)[O-] returned DT40 TDP1 no CPT inactive, 12-LOX inh inconclusive, HT1080 IDH1KD tx inactive, HT1080-NT tox inactive, DT40 TDP1 CPT inactive and IL-1B inflam inh inactive.
Cc1ccc2c(=O)cc(C(=O)N(Cc3ccccc3)Cc3ccco3)oc2c1C was read as 12-LOX inh 35.5µM.
Screening CC(=O)Nc1ccc(S(=O)(=O)N2CCN(S(=O)(=O)c3ccc(NC(C)=O)cc3)CC2)cc1 returned DT40 TDP1 no CPT inactive, HT1080 IDH1KD tx inactive, HT1080-NT tox inactive, DT40 TDP1 CPT inactive and IL-1B inflam inh inactive.
Screening COc1ccc2oc(-c3ccccc3)c(C(=O)N3CCOCC3)c2c1 returned DT40 TDP1 no CPT 13µM, 12-LOX inh inactive, HT1080 IDH1KD tx inactive[9.24 µM], HT1080-NT tox inactive, DT40 TDP1 CPT 16µM and IL-1B inflam inh inactive.
For CCCn1c(CCCNC(=O)c2ccccc2OC)nc2ccccc21 the results were DT40 TDP1 no CPT 18µM, 12-LOX inh inactive and DT40 TDP1 CPT inconclusive.
For COc1ccc2[nH]cc(C(=O)CN3CCC(C)CC3)c2c1 the results were DT40 TDP1 no CPT inactive, 12-LOX inh inconclusive, HT1080 IDH1KD tx inactive, HT1080-NT tox inactive, DT40 TDP1 CPT inactive and IL-1B inflam inh inactive.
Screening COc1cccc(NC(=O)Cc2csc(COc3cccc(C)c3)n2)c1 returned DT40 TDP1 no CPT inconclusive, 12-LOX inh inactive and DT40 TDP1 CPT inconclusive.
For COc1cc2ncnc(N3CCN(C(=O)Nc4ccc(Oc5ccccc5)cc4)CC3)c2cc1OC the results were DT40 TDP1 no CPT 11µM and DT40 TDP1 CPT 11µM.
For O=C(Cn1cc(SCc2c(F)cccc2Cl)c2ccccc21)N1CCCCCC1 the results were DT40 TDP1 no CPT inconclusive, 12-LOX inh inactive and DT40 TDP1 CPT 23µM.
Screening COc1ccccc1/C=C\C(=O)NCC(=O)N/N=C/c1cccc(OC)c1O returned DT40 TDP1 no CPT 7.3µM, 12-LOX inh inactive, HT1080 IDH1KD tx 15µM, HT1080-NT tox inconclusive, DT40 TDP1 CPT 7.3µM and IL-1B inflam inh inactive.
For O=C(NCc1nc(-c2ccccc2)no1)c1ccc2c(c1)OCO2 the results were DT40 TDP1 no CPT inactive, 12-LOX inh inactive, HT1080 IDH1KD tx inactive, HT1080-NT tox inactive, DT40 TDP1 CPT inactive and IL-1B inflam inh inactive.
For CCCn1cnc2cc(NCc3ccc(Br)cc3)ccc21 the results were DT40 TDP1 no CPT inconclusive, 12-LOX inh inactive, HT1080 IDH1KD tx inactive, HT1080-NT tox inactive, DT40 TDP1 CPT inconclusive and IL-1B inflam inh -83.
For COc1ccc(/C=C/C(=O)c2ccc(O)cc2)cc1COc1ccc(F)cc1 the results were DT40 TDP1 no CPT inconclusive, 12-LOX inh inactive, HT1080 IDH1KD tx inconclusive, HT1080-NT tox inconclusive, DT40 TDP1 CPT inconclusive and IL-1B inflam inh -98.0.
CCOc1ccc(C(=O)Nc2c(C(=O)N3CCN(c4ccccc4F)CC3)oc3ccccc23)cc1 was read as DT40 TDP1 no CPT inactive, 12-LOX inh inactive and DT40 TDP1 CPT inconclusive.
Screening CCN(C(=O)COc1ccccc1)C1CCCCC1 returned DT40 TDP1 no CPT inconclusive, 12-LOX inh inactive, HT1080 IDH1KD tx inactive, HT1080-NT tox inactive, DT40 TDP1 CPT 21µM and IL-1B inflam inh inactive.
Cc1ccc(CNC(=O)CN2C(=O)NC(C)(c3ccc(Cl)cc3)C2=O)cc1 (stereo not given) was read as DT40 TDP1 no CPT inactive, 12-LOX inh inconclusive, HT1080 IDH1KD tx inactive, HT1080-NT tox inactive, DT40 TDP1 CPT inactive and IL-1B inflam inh -51.8.
